# Laboratory results reported in the supplement of paper PMC12636033.
# ± gives the standard deviation of the averaged measurements. Over roughly 33,000 sequences, “E-score (rank enrichment, -0.5 to 0.5)” has its median near -0.0075; the highest 2% begin near 0.23. The list comes from a sample in which the highest values are over-represented; it also holds similar and randomly drawn sequences.
# System: WT Max(13-93) synthetic (M65Nle)
# Experiment: PBM 8-mer E-score (E-score (rank enrichment, -0.5 to 0.5)); higher = stronger preferential binding
# Protocol: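 Protein binding microarray (universal PBM chip covering all 10-mers in fixed probe flanks) with chemically synthesized human Max(13-93) bHLH-LZ analogs (not full-length Max) bearing noncanonical residues (hArg, Tha, Aib, Nle at 65) and aromatic Cys staples. Read-out per 8-mer (and its reverse complement): E-score (rank-based enrichment, -0.5 to 0.5) and Z-score of median probe intensity.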
row,Sequence,PBM 8-mer E-score
1,CATTATCA,0.242 ± 0.09
2,AAGGTGCT,0.0391 ± 0.026
3,GGTGTATA,0.108 ± 0.039
4,GGAAGCAC,0.0303 ± 0.0034
5,CATTATTA,0.262 ± 0.0081
6,AGGAGGTA,-0.168 ± 0.047
7,ACGTGGAG,0.338 ± 0.049
8,GATAGGTA,0.24 ± 0.073
9,CGCGATGA,-0.0499 ± 0.057
10,CTATGTGC,0.0889 ± 0.047
11,CGCATGCC,0.141 ± 0.068
12,AGCATTTA,-0.11 ± 0.038
13,ACGTGGTG,0.392 ± 0.024
14,CGACGCAA,-0.157 ± 0.015
15,AACAAGAT,0.11 ± 0.095
16,AACCACAT,0.282 ± 0.045
17,ACTAGTAG,0.11 ± 0.088
18,ATGTGTGA,0.18 ± 0.12
19,GTCGTCCA,-0.159 ± 0.064
20,CACGCGTA,0.165 ± 0.036
21,CCCATACA,0.0285 ± 0.11
22,CGGGTTGC,-0.0971 ± 0.064
23,AGTTGTGG,0.00744 ± 0.15
24,ACGTGAAT,0.239 ± 0.066
25,AACCCCAT,0.00208 ± 0.027

row,Sequence,PBM 8-mer E-score
1,GCGTGTCA,0.223 ± 0.019
2,ACATGTGC,0.359 ± 0.0051
3,TACGTGAA,0.0446 ± 0.099
4,CGAGCGAG,0.0998 ± 0.018
5,GCCGAAAA,0.0297 ± 0.015
6,TTATATAA,0.256 ± 0.13
7,ATACAAAG,0.0198 ± 0.057
8,AAGTGCCT,-0.106 ± 0.055
9,AAACAAGT,0.0146 ± 0.12
10,ATAAATAT,0.267 ± 0.0039
11,ATAGGTAA,0.0523 ± 0.015
12,CGGATGAC,0.00616 ± 0.15
13,ACTCCGAT,-0.0923 ± 0.047
14,ATGATCGC,-5e-06 ± 0.043
15,TATATTCA,0.151 ± 0.15
16,AGTAAACA,0.177 ± 0.012
17,CGCCAACC,-0.101 ± 0.11
18,ACCCGAAC,-0.0582 ± 0.096
19,AGTGACCA,-0.0103 ± 0.17
20,ACGTGGCG,0.296 ± 0.05
21,TAAGATAA,0.018 ± 0.049
22,ATGTGTAA,0.236 ± 0.0034
23,CAGGTTCC,-0.228 ± 0.077
24,GACATGGA,-0.0676 ± 0.069
25,AATGAATG,0.2671 ± 0.0011

row,Sequence,PBM 8-mer E-score
1,ATAACTAT,0.143 ± 0.042
2,ATCTAATG,-0.0696 ± 0.071
3,CCGTGTAA,-0.00838 ± 0.1
4,CGAGGAAA,0.0336 ± 0.072
5,GGCATCCA,-0.0611 ± 0.057
6,ATCACACG,0.199 ± 0.029
7,ACCACGCA,0.104 ± 0.042
8,GTGTTAAC,0.0845 ± 0.082
9,AGGCTAGG,0.0514 ± 0.046
10,CGATATAA,0.281 ± 0.046
11,AAAAAATA,0.246 ± 0.022
12,GAGCATAC,0.00326 ± 0.079
13,GATGAATA,0.272 ± 0.022
14,ACAAATGA,0.104 ± 0.068
15,CTGCACGC,0.167 ± 0.037
16,CCCGTGCG,0.00827 ± 0.054
17,ACATCTCA,0.146 ± 0.089
18,ATATAGTC,0.107 ± 0.0014
19,GCGTGGTA,0.215 ± 0.12
20,AGCTCGAT,-0.0955 ± 0.12
21,TTACTAAA,0.109 ± 0.064
22,CGAGCTGC,-0.214 ± 0.048
23,CGATAACG,-0.0133 ± 0.18
24,AAGCATGT,0.277 ± 0.024
25,AGGTGATG,-0.035 ± 0.048

row,Sequence,PBM 8-mer E-score
1,AATAATGC,0.245 ± 0.095
2,AAGTGGGA,0.212 ± 0.0035
3,GCTCTGAC,-0.2596 ± 0.00028
4,CCGAGCGG,-0.0233 ± 0.11
5,ACGTTATC,0.133 ± 0.013
6,AGTTATAA,0.132 ± 0.08
7,CCACGAGG,0.365 ± 0.052
8,AATAATTA,0.237 ± 0.058
9,TCGCTGCA,-0.149 ± 0.09
10,CACATATA,0.301 ± 0.098
11,ACCACATC,0.0678 ± 0.067
12,CCATGATA,0.0793 ± 0.032
13,CATGCTGA,0.169 ± 0.029
14,ATACTAAA,0.236 ± 0.0049
15,CATTTATA,0.192 ± 0.047
16,ATCACGCA,0.0746 ± 0.08
17,AGGTGTGG,0.0754 ± 0.09
18,CCTACTAA,-0.0419 ± 0.0019
19,AAATCCAG,-0.00945 ± 0.12
20,TCGCTACA,-0.0172 ± 0.075
21,CTGAAGCC,-0.13 ± 0.039
22,ATAGCAGG,-0.0492 ± 0.15
23,ACGTGGGC,0.33 ± 0.012
24,GTTAACAA,0.138 ± 0.024
25,ATGCCGCC,-0.15 ± 0.1

row,Sequence,PBM 8-mer E-score
1,ATATGACC,-0.0408 ± 0.015
2,CATCGAGA,-0.0265 ± 0.036
3,AATTAATA,0.243 ± 0.094
4,AACGTGGA,0.153 ± 0.036
5,TGCGTTAA,-0.0126 ± 0.025
6,CTAAGGAG,-0.143 ± 0.011
7,CTTAATTA,0.0675 ± 0.075
8,CACGCCTG,0.0753 ± 0.081
9,CACATGGC,0.343 ± 0.039
10,ACTTGGGG,0.0672 ± 0.1
11,ACATCACA,0.237 ± 0.015
12,TGCCACAA,-0.0153 ± 0.13
13,CAAGCATC,0.00917 ± 0.063
14,AACCATGA,0.145 ± 0.028
15,TGCCAGAA,-0.0686 ± 0.042
16,ATAACCCG,-0.0972 ± 0.023
17,CGTTCTGC,-0.108 ± 0.038
18,GTGCCACA,-0.00257 ± 8.5e-05
19,ACAATGAT,0.241 ± 0.024
20,AGATGTAT,0.158 ± 0.0099
21,ATGGTAAC,0.159 ± 0.045
22,CAACCGGC,-0.263 ± 0.061
23,AAGATAAC,0.266 ± 0.045
24,ACCTCAAG,0.0864 ± 0.0059
25,ACAAAACG,0.152 ± 0.068

row,Sequence,PBM 8-mer E-score
1,AATTTCTA,0.172 ± 0.047
2,CGCTCGCC,-0.158 ± 0.02
3,AATGATAT,0.257 ± 0.086
4,CAAGTAAC,0.0157 ± 0.17
5,GTGATGTA,0.239 ± 0.0057
6,CCGTGCAG,-0.0417 ± 0.026
7,AATATTAT,0.285 ± 0.026
8,GCTCGCCA,-0.0485 ± 0.054
9,CATCATAA,0.168 ± 0.045
10,CTTTTTCA,0.144 ± 0.055
11,CGACCAGC,-0.0396 ± 0.11
12,AGGTGATA,-0.0245 ± 0.055
13,AATGCTGG,0.0745 ± 0.034
14,CGCGGCCA,-0.0571 ± 0.036
15,ACATGGAG,0.198 ± 0.015
16,GAAACAAA,0.238 ± 0.025
17,CGTAACAA,0.136 ± 0.087
18,ACCGCACC,-0.0552 ± 0.13
19,ATGTTTAC,0.243 ± 0.0084
20,GCTATATA,0.146 ± 0.04
21,AGGTGACT,-0.0287 ± 0.06
22,ACAATCAC,0.28 ± 0.016
23,AATGCATC,0.163 ± 0.044
24,AAACACAT,0.287 ± 0.014
25,AACCTAGT,-0.18 ± 0.029

row,Sequence,PBM 8-mer E-score
1,ATATATGG,0.244 ± 0.055
2,TATGGTAA,0.104 ± 0.1
3,ACCGGAAA,-0.104 ± 0.11
4,CTTACCGC,-0.13 ± 0.11
5,CAGGATAC,-0.144 ± 0.019
6,GGGAGATA,0.0313 ± 0.14
7,CATAATAG,0.241 ± 0.027
8,AACTACAC,0.282 ± 0.02
9,CGATCCAG,-0.318 ± 0.024
10,TAATGTGA,0.233 ± 0.075
11,ACGTGCGA,0.229 ± 0.046
12,ATAACAAT,0.168 ± 0.0023
13,AGAAGCAT,0.135 ± 0.018
14,CCGCTGAC,-0.231 ± 0.04
15,GCCCACCC,0.206 ± 0.017
16,CCGTACCA,-0.129 ± 0.033
17,GTGCTTGA,-0.0248 ± 0.16
18,GATAATTA,0.157 ± 0.17
19,CGTATACC,-0.109 ± 0.063
20,CCAAACAC,0.242 ± 0.076
21,AGCCCCCC,-0.14 ± 0.14
22,AAGTGGAT,-0.0604 ± 0.074
23,AATGGCAT,0.16 ± 0.14
24,AGTAACCA,0.0556 ± 0.031
25,CTCCCATA,-0.0036 ± 0.067

row,Sequence,PBM 8-mer E-score
1,GCACATAC,0.0278 ± 0.096
2,CAAGTAGC,-0.0222 ± 0.13
3,AGCGACAT,0.113 ± 0.056
4,CGCCTCGA,-0.0745 ± 0.097
5,ATATATGC,0.0949 ± 0.049
6,AGACAACG,0.246 ± 0.068
7,ATCTAAGG,0.00267 ± 0.011
8,ACAAAATA,0.209 ± 0.054
9,CACACATA,0.0464 ± 0.029
10,ACCATTCA,0.233 ± 0.0053
11,CCTACTGC,-0.0303 ± 0.015
12,ATAGTCAG,0.0518 ± 0.079
13,GTCTCTAA,-0.108 ± 0.17
14,TGTACACA,0.159 ± 0.071
15,ATACACGA,0.194 ± 0.032
16,TGCACACA,0.0593 ± 0.099
17,GTGAATCA,-0.115 ± 0.022
18,TGGAGGAA,-0.0087 ± 0.04
19,CATGTGGC,0.3003 ± 0.0019
20,GATGTCAA,0.0342 ± 0.06
21,CAGTGCGA,-0.0198 ± 0.16
22,CGTGGCGA,0.015 ± 0.0011
23,CGGGGTCC,-0.276 ± 0.066
24,AACGAAGC,-0.00685 ± 0.13
25,CCATATGC,0.112 ± 0.14

row,Sequence,PBM 8-mer E-score
1,CGTTATAA,0.0918 ± 0.12
2,AACCATTC,0.0337 ± 0.04
3,AACCACGC,0.178 ± 0.04
4,ACCTAGCT,-0.036 ± 0.038
5,GAAACATC,0.0695 ± 0.12
6,ACTACAGT,0.0566 ± 0.059
7,AACCATGG,0.0463 ± 0.13
8,AATACATG,0.243 ± 0.072
9,TAGGCCAA,-0.0597 ± 0.035
10,AGCATGCT,0.165 ± 0.028
11,AGATGACT,-0.172 ± 0.045
12,CGTTAGGC,0.0594 ± 0.11
13,ACAGCGTA,-0.0609 ± 0.029
14,ATACTAAC,0.159 ± 0.022
15,GCATAACA,0.27 ± 0.04
16,ATCCACAG,0.0193 ± 0.067
17,CCTGCCGC,-0.2994 ± 0.0014
18,CTTACAAC,-0.0407 ± 0.16
19,TCGCTGAA,-0.0377 ± 0.086
20,ATGCACAA,0.14 ± 0.051
21,CGCGGAAA,-0.0276 ± 0.059
